Measurements reported in PubChem BioAssay (Tox21).
Records with an inconclusive call do not appear. Active and inactive are the calls of the source. Unless noted, calls come from the whole dose curve.

Columns and labels:
[1] = Nuclear factor erythroid 2-related factor 2/antioxidant responsive element (Nrf2/ARE) small molecule agonists: luciferase reporter gene qHTS assay in human keratinocytes (AID 1919969); note: nearly all actives have a fitted effect of over 35% in size
[2] = target: Gonadotropin-releasing hormone receptor (Homo sapiens) (UniProt P30968); experiment: Human gonadotropin-releasing hormone receptor (GnRHR) small molecule agonists, calcium flux assay in GnRHR-HEK293 cells (AID 1920063); note: nearly all actives have a fitted effect of over 35% in size
Gonadotropin-releasing hormone receptor (Homo sapiens), sequence (P30968 whole entry, looked up): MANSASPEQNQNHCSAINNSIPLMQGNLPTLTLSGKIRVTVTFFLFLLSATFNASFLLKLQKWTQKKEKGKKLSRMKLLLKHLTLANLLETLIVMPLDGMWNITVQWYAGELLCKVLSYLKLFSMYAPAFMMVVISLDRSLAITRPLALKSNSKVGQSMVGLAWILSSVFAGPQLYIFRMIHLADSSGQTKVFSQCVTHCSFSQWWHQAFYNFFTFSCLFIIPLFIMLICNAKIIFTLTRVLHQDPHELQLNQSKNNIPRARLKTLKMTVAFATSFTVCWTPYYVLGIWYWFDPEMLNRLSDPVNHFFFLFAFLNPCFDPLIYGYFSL
Method in brief: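 We seeded human GnRHR-expressing HEK293 cells for 18 hours, loaded them with calcium dye for an hour at 37 C, added test compounds, and recorded fluorescence intensity kinetically for three minutes.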

[3] = target: KiSS-1 receptor (Homo sapiens) (UniProt Q969F8); experiment: Human kisspeptin (KISS1R) small molecule agonists, calcium flux assay in KISS1R-HEK293 cells (AID 1920064; active = well fitted activation curve with a large enough effect in the repeat runs)
KiSS-1 receptor (Homo sapiens), sequence (Q969F8 whole entry, looked up): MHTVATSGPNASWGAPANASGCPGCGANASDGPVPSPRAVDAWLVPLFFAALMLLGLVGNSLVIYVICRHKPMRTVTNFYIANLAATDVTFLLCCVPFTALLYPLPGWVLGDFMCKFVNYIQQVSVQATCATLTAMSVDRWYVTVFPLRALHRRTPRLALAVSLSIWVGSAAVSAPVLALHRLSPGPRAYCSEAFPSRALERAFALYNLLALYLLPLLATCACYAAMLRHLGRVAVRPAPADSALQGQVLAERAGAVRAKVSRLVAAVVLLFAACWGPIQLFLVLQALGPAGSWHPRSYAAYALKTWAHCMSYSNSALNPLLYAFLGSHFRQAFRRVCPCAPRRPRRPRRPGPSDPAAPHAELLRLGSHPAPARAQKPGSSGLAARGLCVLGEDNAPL
Method in brief: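 Kinetic calcium assay, 1 s sampling over 3 min at Ex/Em 480/540, in HEK293 cells engineered with human KISS1R; compounds delivered in DMSO after 1 h dye loading.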

[4] = G protein-coupled receptor (GPCR) small molecule agonists, calcium flux assay: HEK293 wild type cell line counter screen (AID 1920065)
Method in brief: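 Calcium-sensitive dye, loaded 1 h at 37 C into cells cultured 18 h, reports compound-evoked calcium release as fluorescence (Ex/Em 480/540), measured over 3 min. Agonist mode; 15-point titrations, triplicate.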

[5] = p53 small molecule agonists, cell-based qHTS assay with human liver microsomes (AID 1963577);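 note: p53 response element beta-lactamase reporter cells with liver microsomes plus NADPH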
Method in brief: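 16 h, 37 C exposure of p53RE-bla cells to compounds with human liver microsomes and NADPH (0.5 mg/mL final each); detection via LiveBLAzer mixture, 2 h dark at room temperature.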

[6] = p53 small molecule agonists, cell-based qHTS assay with rat liver microsomes (AID 1963578)
Method in brief: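 With rat liver microsomes and NADPH present (0.5 mg/mL final each), p53RE-bla cells are treated with compound for 16 h at 37 C. LiveBLAzer detection mixture is then applied for 2 h at room temperature in the dark.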

[7] = p53 small molecule agonists, cell-based qHTS assay with human liver microsomes: qHTS cell viability counter screen (AID 1963579); note: nearly all actives have a fitted effect of over 45% in size
Method in brief: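 In this multiplexed counter screen, the reporter plates were subsequently treated with CellTiter-Glo so that cell viability, reflected by luminescence, could be recorded for p53RE-bla cells dosed 16 h with compounds under microsomal activation (HLM and NADPH).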

[8] = p53 small molecule agonists, cell-based qHTS assay with rat liver microsomes: qHTS cell viability counter screen (AID 1963580); note: nearly all actives have a fitted effect of over 45% in size
Method in brief: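 In HCT-116 cells carrying a p53 response element-bla reporter, compounds were metabolically activated in situ by rat liver microsomes with NADPH over 16 h. Cell ATP content then served as the cytotoxicity measure.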

[9] = p53 small molecule agonists, cell-based qHTS assay: qHTS cell viability counter screen (AID 1963581); note: nearly all actives have a fitted effect of over 45% in size
Method in brief: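 Following 5 h attachment, HCT-116 p53RE-bla cells took up compound for 16 h at 37 C; the reporter was read with B/G FRET substrate (2 h RT), and viability then via CellTiter-Glo ATP luminescence.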

[10] = p53 small molecule agonists, cell-based qHTS assay (AID 1963582; active = well fitted activation curve with a large enough effect in the signal ratio in the repeat runs, not every such curve was filed as active; the % refers to the signal ratio)
Method in brief: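 In this cell-based concentration-response screen, a p53 response element drives beta-lactamase; cells received DMSO-borne compounds after 5 h culture and were incubated a further 16 h before FRET substrate development.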

[11] = target: 5-hydroxytryptamine receptor 2A (Homo sapiens) (UniProt P28223); experiment: 5-hydroxytryptamine receptor 2A (HTR2A) small molecule antagonists, cell-based qHTS assay (AID 1963586); note: nearly all actives have a fitted effect of over 45% in size
5-hydroxytryptamine receptor 2A (Homo sapiens), sequence (P28223 whole entry, looked up): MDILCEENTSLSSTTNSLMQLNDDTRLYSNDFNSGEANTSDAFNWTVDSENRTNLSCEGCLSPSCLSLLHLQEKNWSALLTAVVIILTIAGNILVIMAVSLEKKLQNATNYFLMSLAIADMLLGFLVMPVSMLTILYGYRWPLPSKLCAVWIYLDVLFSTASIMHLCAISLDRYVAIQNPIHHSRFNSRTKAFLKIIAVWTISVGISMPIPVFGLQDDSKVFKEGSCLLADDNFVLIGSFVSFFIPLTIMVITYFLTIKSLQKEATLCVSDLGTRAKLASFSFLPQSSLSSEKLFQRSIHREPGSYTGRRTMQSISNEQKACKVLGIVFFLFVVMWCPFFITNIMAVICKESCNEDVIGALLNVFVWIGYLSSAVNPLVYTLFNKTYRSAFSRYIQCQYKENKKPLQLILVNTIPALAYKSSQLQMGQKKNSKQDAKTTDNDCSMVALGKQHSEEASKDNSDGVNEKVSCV
Method in brief: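 Antagonist-mode intracellular calcium assay: DOI (4 nM) added after 5 min compound pre-incubation at room temperature to dye-loaded HTR2A-CHO cells. Fluorescence followed for 3 min, sampled every second.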

[12] = target: 5-hydroxytryptamine receptor 2A (Homo sapiens) (UniProt P28223); experiment: 5-hydroxytryptamine receptor 2A (HTR2A) small molecule agonists, cell-based qHTS assay (AID 1963587); note: nearly all actives have a fitted effect of over 30% in size
Method in brief: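 HTR2A-CHO cells, plated 18 h at 37 C/5% CO2, dye-loaded 1 h at 37 C; compounds in DMSO added by pin tool (agonist mode). Intracellular calcium flux read as kinetic fluorescence on FDSS over 2 min at 1 s intervals.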

[13] = target: Muscarinic acetylcholine receptor M1 (Homo sapiens) (UniProt P11229); experiment: Cholinergic receptor muscarinic 1 (CHRM1) small molecule antagonists, cell-based qHTS assay (AID 1963588); note: nearly all actives have a fitted effect of over 40% in size
Muscarinic acetylcholine receptor M1 (Homo sapiens), sequence (P11229 whole entry, looked up): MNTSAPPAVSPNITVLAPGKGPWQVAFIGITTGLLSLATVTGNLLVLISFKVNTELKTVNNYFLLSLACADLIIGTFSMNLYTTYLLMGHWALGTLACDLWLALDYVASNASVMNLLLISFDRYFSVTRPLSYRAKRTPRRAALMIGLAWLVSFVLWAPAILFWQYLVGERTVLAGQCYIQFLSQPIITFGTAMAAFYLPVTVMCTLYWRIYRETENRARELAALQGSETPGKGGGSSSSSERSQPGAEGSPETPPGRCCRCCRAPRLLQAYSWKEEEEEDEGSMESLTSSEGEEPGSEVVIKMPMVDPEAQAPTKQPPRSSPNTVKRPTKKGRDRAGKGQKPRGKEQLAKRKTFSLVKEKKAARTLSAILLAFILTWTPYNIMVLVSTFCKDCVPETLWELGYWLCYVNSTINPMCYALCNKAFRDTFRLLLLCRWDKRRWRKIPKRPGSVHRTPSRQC
Method in brief: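 CHRM1-CHO calcium-flux assay, antagonist mode. Cells were seeded 18 h, dye-loaded 1 h at 37 C and given compound for 5 min at RT, then acetylcholine was added at 50nM. FDSS fluorescence was read 3 min; 15 concentrations, three runs.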

[14] = target: Muscarinic acetylcholine receptor M1 (Homo sapiens) (UniProt P11229); experiment: Cholinergic receptor muscarinic 1 (CHRM1) small molecule agonists, cell-based qHTS assay (AID 1963589); note: nearly all actives have a fitted effect of over 35% in size
Method in brief: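 Measures agonist-induced intracellular calcium rise. Stable human CHRM1 CHO line, 1 h dye load at 37 C, compounds from DMSO, kinetic fluorescence read.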

[15] = cAMP Responsive Elements (CRE) small molecule agonists, cell-based qHTS assay (AID 1963590)
Method in brief: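 A CRE-responsive beta-lactamase reporter in HEK 293T cells was used. Treatment ran 3 h at 37 C; detection used LiveBLAzer B/G FRET substrate for 2 h at room temperature.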

[16] = cAMP Responsive Elements (CRE) small molecule antagonists, cell-based qHTS assay (AID 1963591; active = well fitted inhibition curve with a large enough effect in the signal ratio in the repeat runs, not every such curve was filed as active; the % refers to the signal ratio)
Method in brief: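 HEK293T cells carrying a CRE-driven beta-lactamase reporter receive compound and NKH477 (0.25 uM final) for 3 h. Fluorescence from LiveBLAzer B/G FRET substrate is read after 2 h at room temperature.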

[17] = target: D(2) dopamine receptor (Homo sapiens) (UniProt P14416); experiment: Dopamine D2 receptor (DRD2) small molecule agonists, cell-based qHTS assay (AID 1963594); note: nearly all actives have a fitted effect of over 35% in size
D(2) dopamine receptor (Homo sapiens), sequence (P14416 whole entry, looked up): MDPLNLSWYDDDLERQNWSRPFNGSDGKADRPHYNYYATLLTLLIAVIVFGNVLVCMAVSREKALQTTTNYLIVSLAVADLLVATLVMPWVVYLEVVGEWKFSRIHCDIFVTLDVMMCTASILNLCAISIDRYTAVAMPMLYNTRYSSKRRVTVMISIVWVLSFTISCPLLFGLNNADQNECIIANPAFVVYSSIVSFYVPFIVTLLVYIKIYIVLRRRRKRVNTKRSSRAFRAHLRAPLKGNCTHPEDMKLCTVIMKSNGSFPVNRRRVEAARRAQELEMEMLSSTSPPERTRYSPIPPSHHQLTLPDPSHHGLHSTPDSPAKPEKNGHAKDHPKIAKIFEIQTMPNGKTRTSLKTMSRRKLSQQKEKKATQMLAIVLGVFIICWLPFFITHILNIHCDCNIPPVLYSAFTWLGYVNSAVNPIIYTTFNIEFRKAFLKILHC
Method in brief: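 HEK293 cells stably expressing DRD2 were cultured 24 h at 37 C, then given Ro20-1724 (0.1 mM final) and compounds for 10 min at room temperature. NKH477 (200nM) was then added for 30 min. cAMP was read by HTRF.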

[18] = target: D(2) dopamine receptor (Homo sapiens) (UniProt P14416); experiment: Dopamine D2 receptor (DRD2) small molecule antagonists, cell-based qHTS assay (AID 1963595; active = well fitted inhibition curve with a large enough effect in the signal ratio in the repeat runs, with a control signal flat; the % refers to the signal ratio)
Method in brief: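 Stable D2 receptor HEK293 line, 24 h after seeding. Compound preincubated 10 min, then quinpirole (12 nM) with forskolin analogue NKH477 (200 nM), 30 min, room temperature. Detection by time-resolved FRET of cAMP.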

[19] = target: Beta-2 adrenergic receptor (Homo sapiens) (UniProt P07550); experiment: Adrenergic beta2 receptor (ADRB2) small molecule antagonists, cell-based qHTS assay (AID 1963592); note: series mostly up to about 92 µM; nearly all actives have a fitted effect of over 50% in size
Beta-2 adrenergic receptor (Homo sapiens), sequence (P07550 whole entry, looked up): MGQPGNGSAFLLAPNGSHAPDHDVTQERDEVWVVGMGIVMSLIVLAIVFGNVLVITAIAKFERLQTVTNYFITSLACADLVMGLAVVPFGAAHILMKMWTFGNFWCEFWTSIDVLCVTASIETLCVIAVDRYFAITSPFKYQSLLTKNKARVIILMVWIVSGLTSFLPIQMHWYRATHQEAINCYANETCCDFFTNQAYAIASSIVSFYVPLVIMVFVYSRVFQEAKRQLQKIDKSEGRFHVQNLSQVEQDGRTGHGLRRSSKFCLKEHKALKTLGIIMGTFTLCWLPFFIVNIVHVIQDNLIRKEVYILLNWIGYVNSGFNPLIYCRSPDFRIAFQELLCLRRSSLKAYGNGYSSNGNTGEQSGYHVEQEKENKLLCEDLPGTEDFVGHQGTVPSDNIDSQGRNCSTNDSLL
Method in brief: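 Cells (CHO, stable ADRB2 overexpression) incubated 18-20hr at 37C; compounds added from DMSO; agonist mix (1nM isoproterenol, 100uM IBMX, 25uM Ro-20-1724) added; 0.5hr RT; d2-cAMP and anti-cAMP-cryptate added; 1hr RT; 665/615 nm read.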

[20] = target: Beta-2 adrenergic receptor (Homo sapiens) (UniProt P07550); experiment: Adrenergic beta2 receptor (ADRB2) small molecule agonists, cell-based qHTS assay (AID 1963593);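 note: CHO cells stably overexpressing human ADRB2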
Method in brief: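 CHO cells stably over-expressing ADRB2 were plated overnight at 37C, then dosed with compounds plus a stimulation mix containing 100uM IBMX and 25uM Ro-20-1724 for 0.5hr at room temperature. cAMP was measured by HTRF competition, 1hr.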

Measured: Potency

Cc1ccc(N)c(S(=O)(=O)O)c1
not listed: [19] | [20]
inactive: all other assays above

CC[N+](CC)(CC(=O)Nc1c(C)cccc1C)Cc1ccccc1
not listed: [2] | [5] | [6] | [10] | [14]
inactive: all other assays above

CC(=O)c1nccs1
not listed: [4]
inactive: all other assays above

CC1(C)S[C@@H]2[C@H](NC(=O)[C@H](N)c3ccccc3)C(=O)N2[C@H]1C(=O)O
not listed: [4] | [11] | [12] | [13] | [14]
inactive: all other assays above

CCCCCCCCC
not listed: [2] | [7] | [20]
inactive: all other assays above

O=C(O)c1ccc(S(=O)(=O)N(Cl)Cl)cc1
not listed: [1] | [8]
inactive: all other assays above

CC(O)(P(=O)(O)O)P(=O)(O)O
not listed: [5] | [6] | [10] | [11] | [12] | [13] | [14]
inactive: all other assays above

Nc1cccc(N)c1
not listed: [1] | [19] | [20]
inactive: all other assays above

C#CCN(C)Cc1ccccc1
not listed: [1] | [10] | [15] | [16]
inactive: all other assays above

CC1(C)OC[C@@H]2O[C@@]3(C(=O)O)OC(C)(C)O[C@H]3[C@@H]2O1
not listed: [5] | [6] | [10]
inactive: all other assays above

O=Nc1ccc(O)cc1
not listed: [5] | [6] | [10]
inactive: all other assays above

O=C(O)c1ccc(C(=O)O)cc1
not listed: [4] | [12] | [20]
inactive: all other assays above

CC(=O)OC/C=C(\C)CCC=C(C)C
not listed: [1]
inactive: all other assays above
